Measured values from PubChem BioAssay (NCATS).
Inconclusive results are not listed. Where a call stands in place of a potency, no number is given. Calls of active or inactive are those of the source. The call rests on the fitted dose curve.

How the values were obtained:
[1] = Primary qHTS for inhibitors of SARS-S pseudo-typed particle cell entry (AID 1479145); details: SARS-S pseudotyped particle cell entry, luciferase reporter; series mostly up to 57.1 µM; further: nearly all actives have a fitted effect of over 45% in size; further: potency means the concentration at half of the fitted maximal effect
[2] = Primary qHTS for Huh7 cytotoxicity: counterscreen for inhibitors of MERS-S pseudotyped particle cell entry (AID 1479147); details: cell viability read-out; series mostly up to 57.1 µM; further: potency means the concentration at half of the fitted maximal effect
[3] = Primary qHTS for inhibitors of MERS-S pseudo-typed particle cell entry (AID 1479149); details: MERS-S pseudotyped particle entry, luciferase; series mostly up to 57.1 µM; further: nearly all actives have a fitted effect of over 60% in size
[4] = Primary qHTS for Vero E6 cytotoxicity: counterscreen for inhibitors of SARS-S pseudo-typed particle cell entry (AID 1479150); details: cell viability; series mostly up to 57.1 µM

SMILES: Nc1nc(F)nc2c1ncn2[C@@H]1O[C@H](CO)[C@@H](O)[C@@H]1O
- Potency [1]: inactive
- Potency [2]: inactive
- Potency [3]: inactive
- Potency [4]: inactive

SMILES: CC12CC3CC(C)(C1)CC(N)(C3)C2
- Potency [1]: inactive
- Potency [2]: inactive
- Potency [3]: inactive
- Potency [4]: inactive

SMILES: Oc1ccc(C2CNCCc3c2cc(O)c(O)c3Cl)cc1 (stereo not given)
- Potency [1]: inactive
- Potency [2]: inactive
- Potency [3]: inactive
- Potency [4]: inactive

SMILES: O=NN(CCCl)C(=O)NCCCl
- Potency [1]: inactive
- Potency [2]: inactive
- Potency [3]: inactive
- Potency [4]: inactive

SMILES: O=C(O)COCCN1CCN(C(c2ccccc2)c2ccc(Cl)cc2)CC1 (stereo not given)
- Potency [1]: inactive
- Potency [2]: inactive
- Potency [3]: inactive
- Potency [4]: inactive

SMILES: CC(S)C(=O)NCC(=O)O (stereo not given)
- Potency [1]: inactive
- Potency [2]: inactive
- Potency [3]: inactive
- Potency [4]: inactive

SMILES: CN(C)CCOC(c1ccc(Cl)cc1)c1ccccn1 (stereo not given)
- Potency [1]: inactive
- Potency [2]: inactive
- Potency [3]: inactive

SMILES: NC(=O)c1cn(Cc2c(F)cccc2F)nn1
- Potency [1]: inactive
- Potency [2]: inactive
- Potency [3]: inactive
- Potency [4]: inactive

SMILES: COc1cc2c(c(OC)c1OC)-c1ccc(OC)c(=O)cc1[C@@H](NC(C)=O)CC2
- Potency [1]: inactive
- Potency [2]: inactive
- Potency [3]: inactive

SMILES: CC[C@]1(O)C[C@H]2CN(CCc3c([nH]c4ccccc34)[C@@](C(=O)OC)(c3cc4c(cc3OC)N(C=O)[C@H]3[C@@](O)(C(=O)OC)[C@H](OC(C)=O)[C@]5(CC)C=CCN6CC[C@]43[C@@H]65)C2)C1
- Potency [1]: inactive
- Potency [2]: inactive

SMILES: COc1ccccc1OCC(O)COC(N)=O (stereo not given)
- Potency [1]: inactive
- Potency [2]: inactive
- Potency [3]: inactive
- Potency [4]: inactive

SMILES: Cc1cnc(C(=O)NCCc2ccc(S(=O)(=O)NC(=O)NC3CCCCC3)cc2)cn1
- Potency [1]: inactive
- Potency [2]: inactive
- Potency [3]: inactive
- Potency [4]: inactive

SMILES: O=C(O)CCNC(=O)c1ccc(N=Nc2ccc(O)c(C(=O)O)c2)cc1
- Potency [1]: inactive
- Potency [2]: inactive
- Potency [3]: inactive
- Potency [4]: inactive

SMILES: CCCSc1ccc2nc(NC(=O)OC)[nH]c2c1
- Potency [1]: inactive
- Potency [2]: inactive
- Potency [3]: inactive

SMILES: Cc1nc(Nc2ncc(C(=O)Nc3c(C)cccc3Cl)s2)cc(N2CCN(CCO)CC2)n1
- Potency [1]: inactive
- Potency [2]: inactive

SMILES: CC(C)OC(=O)C(C)(C)Oc1ccc(C(=O)c2ccc(Cl)cc2)cc1
- Potency [1]: inactive

SMILES: COc1ccc(Cl)cc1C(=O)NCCc1ccc(S(=O)(=O)NC(=O)NC2CCCCC2)cc1
- Potency [1]: inactive
- Potency [2]: inactive
- Potency [3]: inactive
- Potency [4]: inactive

SMILES: CO[C@H]1C=CO[C@@]2(C)Oc3c(C)c(O)c4c(O)c(c(/C=N/N5CCN(C)CC5)c(O)c4c3C2=O)NC(=O)/C(C)=C\C=C[C@H](C)[C@H](O)[C@@H](C)[C@@H](O)[C@@H](C)[C@H](OC(C)=O)[C@@H]1C
- Potency [1]: inactive
- Potency [2]: inactive
- Potency [3]: inactive
- Potency [4]: inactive

SMILES: O=NN(CCCl)C(=O)NC1CCCCC1
- Potency [1]: inactive
- Potency [2]: inactive
- Potency [3]: inactive
- Potency [4]: inactive

SMILES: CC(=O)[C@]1(O)Cc2c(O)c3c(c(O)c2[C@@H](O[C@H]2C[C@H](N)[C@H](O)[C@H](C)O2)C1)C(=O)c1ccccc1C3=O
- Potency [1]: 8.91 µM (active)
- Potency [2]: 7.08 µM (active)

SMILES: Cc1ncc([N+](=O)[O-])n1CCO
- Potency [1]: inactive
- Potency [2]: inactive
- Potency [3]: inactive
- Potency [4]: inactive

SMILES: CN1C[C@H]2c3ccccc3Oc3ccc(Cl)cc3[C@@H]2C1
- Potency [1]: inactive

SMILES: CC(=O)N[C@@H](CS)C(=O)O
- Potency [1]: inactive
- Potency [2]: inactive
- Potency [3]: inactive
- Potency [4]: inactive

SMILES: COc1cc2ncnc(Nc3ccc(F)c(Cl)c3)c2cc1OCCCN1CCOCC1
- Potency [1]: 12.6 µM (active)

SMILES: NC(=O)C(c1ccccc1)(c1ccccc1)[C@@H]1CCN(CCc2ccc3c(c2)CCO3)C1
- Potency [1]: inactive
- Potency [2]: inactive
- Potency [3]: inactive
- Potency [4]: inactive

SMILES: CN/C(=C\[N+](=O)[O-])NCCSCc1ccc(CN(C)C)o1
- Potency [1]: inactive
- Potency [2]: inactive
- Potency [3]: inactive
- Potency [4]: inactive

SMILES: C[C@@H](O)[C@H]1C(=O)N2C(C(=O)O)=C(S[C@@H]3CN[C@H](CNS(N)(=O)=O)C3)[C@H](C)[C@H]12
- Potency [1]: inactive
- Potency [2]: inactive
- Potency [3]: inactive
- Potency [4]: inactive

SMILES: CC1Cc2ccccc2N1NC(=O)c1ccc(Cl)c(S(N)(=O)=O)c1 (stereo not given)
- Potency [1]: inactive
- Potency [2]: inactive
- Potency [3]: inactive
- Potency [4]: inactive

SMILES: CN(C)[C@@H]1C(=O)C(C(N)=O)=C(O)[C@@]2(O)C(=O)C3=C(O)c4c(O)ccc(Cl)c4[C@@H](O)[C@H]3C[C@@H]12
- Potency [1]: inactive
- Potency [2]: inactive
- Potency [3]: inactive
- Potency [4]: inactive

SMILES: CCCN(CCC)S(=O)(=O)c1ccc(C(=O)O)cc1
- Potency [1]: inactive
- Potency [2]: inactive
- Potency [3]: inactive
- Potency [4]: inactive

SMILES: COC(=O)C(c1ccccc1Cl)N1CCc2sccc2C1 (stereo not given)
- Potency [1]: inactive
- Potency [2]: inactive
- Potency [3]: inactive
- Potency [4]: inactive

SMILES: CCN1CCN(C(=O)N[C@@H](C(=O)N[C@@H]2C(=O)N3C(C(=O)O)=C(CSc4nnnn4C)CS[C@H]23)c2ccc(O)cc2)C(=O)C1=O
- Potency [1]: inactive
- Potency [2]: inactive
- Potency [3]: inactive
- Potency [4]: inactive
